# ChEMBL document CHEMBL1961873, “Compounds: GSK PKIS; Assays: Nanosyn kinase panel” (2012)
# Molecular target: Vascular endothelial growth factor receptor 1 (Homo sapiens) (UniProt P17948)
# Conditions: at 1 µM
# Chain of Vascular endothelial growth factor receptor 1 (Homo sapiens) (P17948 whole entry): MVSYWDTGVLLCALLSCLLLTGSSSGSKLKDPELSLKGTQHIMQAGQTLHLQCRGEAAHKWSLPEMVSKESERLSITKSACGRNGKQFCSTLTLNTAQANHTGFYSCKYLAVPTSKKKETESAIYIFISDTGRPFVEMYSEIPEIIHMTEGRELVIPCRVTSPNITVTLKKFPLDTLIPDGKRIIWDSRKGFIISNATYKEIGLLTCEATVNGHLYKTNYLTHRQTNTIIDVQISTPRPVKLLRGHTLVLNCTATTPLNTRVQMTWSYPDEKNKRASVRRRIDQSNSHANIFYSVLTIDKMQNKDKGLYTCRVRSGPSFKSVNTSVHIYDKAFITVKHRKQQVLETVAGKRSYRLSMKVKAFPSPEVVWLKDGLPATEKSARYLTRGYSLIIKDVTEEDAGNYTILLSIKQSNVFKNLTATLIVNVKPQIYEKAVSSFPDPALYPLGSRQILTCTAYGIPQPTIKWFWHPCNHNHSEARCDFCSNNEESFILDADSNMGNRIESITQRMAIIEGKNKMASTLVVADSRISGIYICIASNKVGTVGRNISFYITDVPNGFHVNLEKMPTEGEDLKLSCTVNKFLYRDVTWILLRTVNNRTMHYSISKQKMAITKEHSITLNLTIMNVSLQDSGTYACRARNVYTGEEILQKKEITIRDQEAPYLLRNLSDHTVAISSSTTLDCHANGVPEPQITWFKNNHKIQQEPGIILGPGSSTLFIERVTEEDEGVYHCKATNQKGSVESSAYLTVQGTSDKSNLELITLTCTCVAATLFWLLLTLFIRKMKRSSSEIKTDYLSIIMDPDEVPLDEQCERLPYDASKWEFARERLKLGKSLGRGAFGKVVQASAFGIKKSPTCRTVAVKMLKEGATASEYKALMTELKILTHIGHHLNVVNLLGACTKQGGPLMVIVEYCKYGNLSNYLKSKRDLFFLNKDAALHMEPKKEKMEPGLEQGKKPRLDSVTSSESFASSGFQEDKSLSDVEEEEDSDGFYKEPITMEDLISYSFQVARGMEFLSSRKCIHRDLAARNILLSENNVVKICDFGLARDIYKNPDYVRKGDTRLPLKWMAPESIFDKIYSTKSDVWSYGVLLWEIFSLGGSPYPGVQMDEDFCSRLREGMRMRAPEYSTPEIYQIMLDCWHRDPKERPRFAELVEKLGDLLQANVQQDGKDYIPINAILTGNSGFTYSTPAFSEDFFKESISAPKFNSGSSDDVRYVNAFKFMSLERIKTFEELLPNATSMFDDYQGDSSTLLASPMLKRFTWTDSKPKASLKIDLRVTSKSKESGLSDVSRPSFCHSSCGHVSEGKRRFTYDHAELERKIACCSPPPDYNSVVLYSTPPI
row,SMILES,inhibition [%]
1,Nc1nccc(-c2c(-c3ccc(F)cc3)ncn2CCCN2CCOCC2)n1,-0.18
2,NS(=O)(=O)c1ccc(Nc2cc(-c3cccc(O)c3)n[nH]2)cc1,11.9
3,C[C@@H](Oc1cc(-n2cnc3ccc(OC[C@@H](O)CO)cc32)sc1C(N)=O)c1ccccc1Cl,-1.26
4,CN1CCN(C(=O)c2ccc(NC(=O)Nc3ccc(N(C)c4ccnc(Nc5ccc(CS(C)(=O)=O)cc5)n4)cc3)cc2)CC1,43.5
5,Nc1nccc(-c2c(-c3ccc(F)cc3)nn3cc(C(F)(F)F)ccc23)n1,0.63
6,COc1cccc(-n2nc(C)c3c(N/N=C(\C)c4ccncc4)ncnc32)c1,-0.07
7,CN(C)c1cc2c(Nc3ccc4c(cnn4Cc4ccccc4)c3)ncnc2cn1,1.36
8,CC(C)c1ccc2c(c1)NC(=O)/C2=N/Nc1ccc(S(N)(=O)=O)cc1,2.87
9,COc1cc(Nc2nccc(-c3cnn4ncccc34)n2)cc(OC)c1,30.9
10,NS(=O)(=O)c1cccc(-c2cc3ccncc3cc2OCc2ccccc2)c1,3.8
11,CCS(=O)(=O)c1ccc(OC)c(Nc2nccc(N(C)c3ccc4c(C)n[nH]c4c3)n2)c1,91.2
12,NS(=O)(=O)c1ccc(N/N=C2\C(=O)Nc3ccc(Cl)cc32)cc1,8.28
13,OCc1ccc(-c2nc(-c3ccccn3)c(-c3ccc4c(c3)OCO4)[nH]2)cc1,2.09
14,NC(=O)c1cccc(Nc2nccc(Nc3cccc(F)c3)n2)c1,16.4
15,ON=C1CCc2cc(-c3nc(C4CCNCC4)[nH]c3-c3ccncc3)ccc21,0.61
16,CN(C)C(=O)O[C@H]1CN[C@H](C#Cc2cc3ncnc(Nc4ccc(OCc5cccc(F)c5)c(Cl)c4)c3s2)C1,2.23
17,Cc1cc(Cl)cc2c1NC(=O)C2=NNc1ccc(S(N)(=O)=O)cc1,-0.12

row,SMILES,inhibition [%]
1,COc1ccc(-c2nn3ncccc3c2-c2ccnc(Nc3cccc(C(F)(F)F)c3)n2)cc1,10.2
2,O=C(Nc1ccc(Oc2ccc3[nH]c(NC(=O)c4ccco4)nc3c2)cc1)Nc1cc(C(F)(F)F)ccc1F,78.8
3,NS(=O)(=O)c1cccc(Nc2cc(-c3ccc(F)cc3)n[nH]2)c1,15.9
4,CS(=O)(=O)Nc1cccc(-c2ccc3c(NC(=O)C4CC4)n[nH]c3c2)c1,-1.44
5,Cc1ccc2c(c1)/C(=N/Nc1ccc(S(N)(=O)=O)cc1)C(=O)N2,7.86
6,COc1cc2ncn(-c3cc(OCc4ccccc4S(C)(=O)=O)c(C#N)s3)c2cc1OC,15.7
7,Nc1ccc(C#Cc2cncnc2Nc2ccc(OCc3cccc(F)c3)c(Cl)c2)cc1,1.35
8,Cc1nc(-c2ccccc2)n2nc(NCCCN3CCOCC3)ncc12,-1.07
9,CCOc1nccc2c1nc(-c1nonc1N)n2CC,2.02
10,COc1cc(/C=N/Nc2ncnc3c2cnn3C(C)C)ccc1O,3.88
11,NS(=O)(=O)c1ccc(-c2cc3ccncc3cc2OCc2ccccc2)cc1,2.57
12,CN(C)CCCn1c(-c2nonc2N)nc2cnccc21,2.77
13,Cc1ccc(O)cc1Nc1ccnc2ccc(S(C)(=O)=O)cc12,72.6
14,Cc1ccc2c(-c3ccnc(Nc4ccc5c(c4)OCCO5)n3)c(-c3ccc(C(F)(F)F)cc3)nn2n1,-0.4
15,CCn1c(-c2nonc2N)nc2c(C#CC(C)(C)O)nc(OCCNC)cc21,10.2
16,Cc1ccc(NC(=O)CC2CC2)cc1-c1ccc(C(=O)NCC2CC2)cc1,1.74
17,Oc1cccc(-c2nc(-c3ccccc3)[nH]c2-c2ccncc2)c1,43.8

# Molecular target: Receptor-type tyrosine-protein kinase FLT3 (Homo sapiens) (UniProt P36888);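 note: mean inhibition value from the GSK PKIS kinase screening set, with the assay run by Nanosyn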
# Sequence (P36888 whole entry): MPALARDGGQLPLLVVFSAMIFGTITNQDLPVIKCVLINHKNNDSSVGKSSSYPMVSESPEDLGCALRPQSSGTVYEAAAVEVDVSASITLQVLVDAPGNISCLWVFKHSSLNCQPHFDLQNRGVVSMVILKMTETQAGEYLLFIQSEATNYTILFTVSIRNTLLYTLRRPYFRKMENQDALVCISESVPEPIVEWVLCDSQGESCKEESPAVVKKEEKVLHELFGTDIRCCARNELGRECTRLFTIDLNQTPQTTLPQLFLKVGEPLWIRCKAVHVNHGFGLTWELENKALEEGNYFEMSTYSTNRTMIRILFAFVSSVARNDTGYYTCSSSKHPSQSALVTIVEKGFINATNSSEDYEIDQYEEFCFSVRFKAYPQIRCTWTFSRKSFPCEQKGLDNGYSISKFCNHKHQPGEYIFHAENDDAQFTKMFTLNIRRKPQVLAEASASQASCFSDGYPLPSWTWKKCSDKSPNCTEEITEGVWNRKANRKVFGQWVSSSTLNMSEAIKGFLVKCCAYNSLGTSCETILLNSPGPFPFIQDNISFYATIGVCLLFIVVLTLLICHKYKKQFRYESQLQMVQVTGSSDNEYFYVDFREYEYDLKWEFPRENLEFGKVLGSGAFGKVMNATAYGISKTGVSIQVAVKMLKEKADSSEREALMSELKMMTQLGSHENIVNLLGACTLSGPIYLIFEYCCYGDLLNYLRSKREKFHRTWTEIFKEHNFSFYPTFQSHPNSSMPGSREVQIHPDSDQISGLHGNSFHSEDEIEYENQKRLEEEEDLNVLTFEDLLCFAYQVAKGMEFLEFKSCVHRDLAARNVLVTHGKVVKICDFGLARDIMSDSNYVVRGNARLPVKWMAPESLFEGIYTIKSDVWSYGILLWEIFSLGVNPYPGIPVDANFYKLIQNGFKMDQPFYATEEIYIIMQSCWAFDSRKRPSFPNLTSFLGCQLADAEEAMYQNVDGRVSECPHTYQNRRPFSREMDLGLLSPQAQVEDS
# Conditions: at 0.1 µM
row,SMILES,inhibition [%]
1,Nc1nccc(-c2c(-c3ccc(F)cc3)ncn2CCCN2CCOCC2)n1,-0.59
2,NS(=O)(=O)c1ccc(Nc2cc(-c3cccc(O)c3)n[nH]2)cc1,5.64
3,C[C@@H](Oc1cc(-n2cnc3ccc(OC[C@@H](O)CO)cc32)sc1C(N)=O)c1ccccc1Cl,0.49
4,CN1CCN(C(=O)c2ccc(NC(=O)Nc3ccc(N(C)c4ccnc(Nc5ccc(CS(C)(=O)=O)cc5)n4)cc3)cc2)CC1,64.7
5,Nc1nccc(-c2c(-c3ccc(F)cc3)nn3cc(C(F)(F)F)ccc23)n1,2.41
6,COc1cccc(-n2nc(C)c3c(N/N=C(\C)c4ccncc4)ncnc32)c1,0.32
7,CN(C)c1cc2c(Nc3ccc4c(cnn4Cc4ccccc4)c3)ncnc2cn1,1.97
8,CC(C)c1ccc2c(c1)NC(=O)/C2=N/Nc1ccc(S(N)(=O)=O)cc1,4.65
9,COc1cc(Nc2nccc(-c3cnn4ncccc34)n2)cc(OC)c1,59.6
10,NS(=O)(=O)c1cccc(-c2cc3ccncc3cc2OCc2ccccc2)c1,4.34
11,CCS(=O)(=O)c1ccc(OC)c(Nc2nccc(N(C)c3ccc4c(C)n[nH]c4c3)n2)c1,6.38
12,NS(=O)(=O)c1ccc(N/N=C2\C(=O)Nc3ccc(Cl)cc32)cc1,16.4
13,OCc1ccc(-c2nc(-c3ccccn3)c(-c3ccc4c(c3)OCO4)[nH]2)cc1,3.25
14,NC(=O)c1cccc(Nc2nccc(Nc3cccc(F)c3)n2)c1,3.08
15,ON=C1CCc2cc(-c3nc(C4CCNCC4)[nH]c3-c3ccncc3)ccc21,-2.95
16,CN(C)C(=O)O[C@H]1CN[C@H](C#Cc2cc3ncnc(Nc4ccc(OCc5cccc(F)c5)c(Cl)c4)c3s2)C1,-0.55
17,Cc1cc(Cl)cc2c1NC(=O)C2=NNc1ccc(S(N)(=O)=O)cc1,2.63

row,SMILES,inhibition [%]
1,COc1ccc(-c2nn3ncccc3c2-c2ccnc(Nc3cccc(C(F)(F)F)c3)n2)cc1,1.01
2,O=C(Nc1ccc(Oc2ccc3[nH]c(NC(=O)c4ccco4)nc3c2)cc1)Nc1cc(C(F)(F)F)ccc1F,15
3,NS(=O)(=O)c1cccc(Nc2cc(-c3ccc(F)cc3)n[nH]2)c1,16.3
4,CS(=O)(=O)Nc1cccc(-c2ccc3c(NC(=O)C4CC4)n[nH]c3c2)c1,0.45
5,Cc1ccc2c(c1)/C(=N/Nc1ccc(S(N)(=O)=O)cc1)C(=O)N2,13.6
6,COc1cc2ncn(-c3cc(OCc4ccccc4S(C)(=O)=O)c(C#N)s3)c2cc1OC,3.03
7,Nc1ccc(C#Cc2cncnc2Nc2ccc(OCc3cccc(F)c3)c(Cl)c2)cc1,0.49
8,Cc1nc(-c2ccccc2)n2nc(NCCCN3CCOCC3)ncc12,2.39
9,CCOc1nccc2c1nc(-c1nonc1N)n2CC,0.14
10,COc1cc(/C=N/Nc2ncnc3c2cnn3C(C)C)ccc1O,2.52
11,NS(=O)(=O)c1ccc(-c2cc3ccncc3cc2OCc2ccccc2)cc1,2.19
12,CN(C)CCCn1c(-c2nonc2N)nc2cnccc21,2.53
13,Cc1ccc(O)cc1Nc1ccnc2ccc(S(C)(=O)=O)cc12,2.73
14,Cc1ccc2c(-c3ccnc(Nc4ccc5c(c4)OCCO5)n3)c(-c3ccc(C(F)(F)F)cc3)nn2n1,2.13
15,CCn1c(-c2nonc2N)nc2c(C#CC(C)(C)O)nc(OCCNC)cc21,1.46
16,Cc1ccc(NC(=O)CC2CC2)cc1-c1ccc(C(=O)NCC2CC2)cc1,1.93
17,Oc1cccc(-c2nc(-c3ccccc3)[nH]c2-c2ccncc2)c1,5.28
